Experiment [1] is described as follows: antimalarial activity against Dd2 strain (AID 2302;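 active means growth inhibition above 50% at the single 2 µM test dose, taken to imply half-maximal potency below 2 µM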;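 further: 0% = DMSO untreated growth and 100% = chloroquine plus artemisinin killed control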). To be noted: P. falciparum Dd2 in RBCs, LDH growth readout, 72 h; at 2 µM; active compounds read high.
Experiment [2] can be described thus: human hepatoma cell viability loss – ATP luminescence, cytotoxicity control for P. falciparum antimalarial project, primary screen (AID 2303;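 active means inhibition above 50%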;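 further: 0% = DMSO wells and 100% = digitonin-killed cells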). To be noted: HepG2 viability, 24-48 h, at 10 µM, active compounds read high.
In experiment [3] the target is L-lactate dehydrogenase (Plasmodium falciparum (isolate CDC / Honduras)) (UniProt Q27743). Description: PfLDH activity inhibition – cell lysate, 3D7 strain, counter-screen for P. falciparum growth inhibition project (AID 2304).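 Further: 0% = vehicle and 100% = reference inhibitor.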 To be noted: P. falciparum 3D7 crude extract, LDH APAD/NBT absorbance; at 2 µM; active compounds read high. On the technique in general: A counterscreen serves to expose hits that act by an unwanted route or on another target.
Sequence of L-lactate dehydrogenase (Plasmodium falciparum (isolate CDC / Honduras)) (Q27743 whole entry, looked up): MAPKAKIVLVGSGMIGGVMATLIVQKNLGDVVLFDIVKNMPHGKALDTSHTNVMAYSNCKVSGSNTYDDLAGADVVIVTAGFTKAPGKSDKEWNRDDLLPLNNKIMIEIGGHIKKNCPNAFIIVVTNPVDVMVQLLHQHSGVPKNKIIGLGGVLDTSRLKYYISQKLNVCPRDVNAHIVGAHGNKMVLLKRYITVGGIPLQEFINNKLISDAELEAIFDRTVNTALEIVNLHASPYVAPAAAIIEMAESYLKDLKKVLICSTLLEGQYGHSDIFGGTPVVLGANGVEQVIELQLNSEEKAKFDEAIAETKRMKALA

Experiment [4] can be described thus: inhibition of 3D7 malaria parasite growth – strain 3D7 (AID 2306).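 Further: 0% = DMSO wells and 100% = chloroquine plus artemisinin control wells.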 To be noted: P. falciparum 3D7 erythrocytic growth, LDH absorbance, 72 h; at 2 µM; active compounds read high.
Experiment [5] addresses Calcium-dependent protein kinase 1 (Plasmodium falciparum (isolate 3D7)) (UniProt P62344). Description: PfCDPK1 kinase inhibitors, biochemical, TCAMS library (AID 1159585; cut-off not given, nearly all actives have IC50 up to about 0.98 µM;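 further: inhibitors leave more ATP so luminescence rises with inhibition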). To be noted: recombinant PfCDPK1, Kinase-Glo ATP depletion luminescence.
Experiment [6] deals with Plasmodium falciparum protein kinase 6 (PK6, PF3D7_1337100) (UniProt Q8IDW1). Description: PfPK6 kinase inhibitors, biochemical, TCAMS library (AID 1159586). The conditions noted are these: recombinant PfPK6, Kinase-Glo ATP depletion luminescence. Background: In Kinase-Glo more light means more ATP remaining.
Sequence of Plasmodium falciparum protein kinase 6 (PK6, PF3D7_1337100) (Q8IDW1 1-305): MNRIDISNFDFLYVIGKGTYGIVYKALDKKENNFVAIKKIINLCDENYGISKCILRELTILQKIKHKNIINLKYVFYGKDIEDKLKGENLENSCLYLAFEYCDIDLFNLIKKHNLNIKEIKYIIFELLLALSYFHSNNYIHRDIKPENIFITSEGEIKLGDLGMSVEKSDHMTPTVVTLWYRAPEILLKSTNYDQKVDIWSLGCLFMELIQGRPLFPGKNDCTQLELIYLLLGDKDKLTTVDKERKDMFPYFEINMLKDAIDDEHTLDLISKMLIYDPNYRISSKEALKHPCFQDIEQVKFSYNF
Experiment [7] concerns the target Protein kinase 7 (PK7), Plasmodium falciparum 3D7 (PF3D7_0213400) (UniProt Q7YTF7). The experiment is described as follows: inhibition of Plasmodium PK7 catalytic activity – biochemical, TCAMS antimalarial set, Kinase-Glo luminescence (AID 1159587). To be noted: recombinant PfPK7, Kinase-Glo ATP depletion luminescence.
The target in experiment [8] is Calcium-dependent protein kinase 4 (Plasmodium falciparum (isolate 3D7)) (UniProt Q8IBS5). Description: PfCDPK4 kinase inhibitors, biochemical, TCAMS library (AID 1159588; cut-off not given, nearly all actives have IC50 up to about 0.91 µM). To be noted: recombinant PfCDPK4, Kinase-Glo ATP depletion luminescence.
Sequence of Calcium-dependent protein kinase 4 (Plasmodium falciparum (isolate 3D7)) (Q8IBS5 whole entry, looked up): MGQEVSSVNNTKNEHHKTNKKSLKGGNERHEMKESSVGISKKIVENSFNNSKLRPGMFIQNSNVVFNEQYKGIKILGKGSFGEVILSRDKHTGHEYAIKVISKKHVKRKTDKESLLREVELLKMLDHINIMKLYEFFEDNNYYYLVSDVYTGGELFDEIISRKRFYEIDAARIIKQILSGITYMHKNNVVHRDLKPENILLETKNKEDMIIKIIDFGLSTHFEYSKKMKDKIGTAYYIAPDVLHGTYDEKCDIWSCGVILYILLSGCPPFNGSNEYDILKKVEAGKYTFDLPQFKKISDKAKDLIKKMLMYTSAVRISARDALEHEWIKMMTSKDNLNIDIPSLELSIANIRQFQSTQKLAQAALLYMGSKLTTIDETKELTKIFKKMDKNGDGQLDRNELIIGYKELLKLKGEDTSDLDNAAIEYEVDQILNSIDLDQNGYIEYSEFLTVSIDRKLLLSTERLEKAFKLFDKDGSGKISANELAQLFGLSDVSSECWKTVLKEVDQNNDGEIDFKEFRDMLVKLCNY

A number with no mark means an inactive call. For some assays here: Measured potencies and affinities stand elsewhere. Calls of active or inactive are those of the source. Unless noted, how the calls were made is not given here.

Sequence of Protein kinase 7 (PK7), Plasmodium falciparum 3D7 (PF3D7_0213400) (Q7YTF7 1-343): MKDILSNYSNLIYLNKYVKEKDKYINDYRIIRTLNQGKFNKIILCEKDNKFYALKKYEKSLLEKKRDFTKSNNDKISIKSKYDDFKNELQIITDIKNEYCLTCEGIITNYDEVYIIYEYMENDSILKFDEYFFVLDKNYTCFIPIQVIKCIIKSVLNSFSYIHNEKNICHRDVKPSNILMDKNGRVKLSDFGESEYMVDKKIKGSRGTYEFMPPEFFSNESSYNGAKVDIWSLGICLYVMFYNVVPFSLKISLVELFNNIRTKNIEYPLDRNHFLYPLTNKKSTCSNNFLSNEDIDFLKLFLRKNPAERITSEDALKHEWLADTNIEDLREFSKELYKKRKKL
Sequence of Calcium-dependent protein kinase 1 (Plasmodium falciparum (isolate 3D7)) (P62344 whole entry, looked up): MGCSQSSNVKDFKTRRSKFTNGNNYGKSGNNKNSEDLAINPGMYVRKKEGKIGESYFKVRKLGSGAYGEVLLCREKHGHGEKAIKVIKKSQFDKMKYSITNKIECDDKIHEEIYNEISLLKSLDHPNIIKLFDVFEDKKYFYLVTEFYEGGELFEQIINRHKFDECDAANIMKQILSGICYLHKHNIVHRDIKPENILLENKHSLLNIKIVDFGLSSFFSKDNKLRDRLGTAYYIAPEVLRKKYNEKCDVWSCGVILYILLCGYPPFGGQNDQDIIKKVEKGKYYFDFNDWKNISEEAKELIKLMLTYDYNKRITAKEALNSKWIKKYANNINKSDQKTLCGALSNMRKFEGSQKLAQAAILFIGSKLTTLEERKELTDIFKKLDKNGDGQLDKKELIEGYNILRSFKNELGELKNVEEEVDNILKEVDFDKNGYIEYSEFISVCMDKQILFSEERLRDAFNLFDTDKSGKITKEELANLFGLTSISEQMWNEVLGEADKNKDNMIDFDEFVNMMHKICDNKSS

Take `O=C(c1cccc(COc2ccc3c(c2)CCN(C2CCCC2)CC3)c1)N1CCN(c2ccncc2)CC1`: the growth inhibition in experiment [1] is 35%; in experiment [4] it was 100% (active). The figures for the inhibition in experiment [2] and in experiment [3] were 49% and -8%, respectively. In addition, the result in experiment [5], in experiment [6], in experiment [7] and in experiment [8] was inactive.

Regarding `O=C(Cn1c(CCc2cccc(F)c2F)nc(=O)c2ccccc21)N(CCCN1CCCCC1)Cc1ccc(-c2ccc(C(F)(F)F)cc2)cc1`, the growth inhibition in experiment [1] was 94% (active); in experiment [4] it was 103% (active). Moreover, the inhibition in experiment [2] is 100% (active); in experiment [3], -2%. Further, the result in experiment [5], in experiment [6], in experiment [7] and in experiment [8] was inactive.

As for `O=C(CCCCCNC(=O)c1ccc(O)c(-c2ccc(Cl)c(Cl)c2)c1)NCc1cccc2ccccc12`, the growth inhibition in experiment [1] was 15%; in experiment [4] it was 99% (active). In addition, the inhibition in experiment [2] is 2%; in experiment [3], -2%. In addition, the outcome in experiment [5], in experiment [6], in experiment [7] and in experiment [8] was inactive.

On to `CN(CCc1ccccc1)c1ncc(-c2ccccc2CNCc2ccccc2O)cn1`, for which the figures for the growth inhibition in experiment [1] and in experiment [4] were 94% (active) and 99% (active), respectively. The inhibition in experiment [2] was 10%; in experiment [3] it was -2%. The outcome in experiment [5], in experiment [6], in experiment [7] and in experiment [8] was inactive.

For the compound `FC(F)(F)c1ccc2nc(-c3cccc(-c4ccc(CNCc5cnn(-c6ccccc6)n5)cc4)c3)[nH]c2c1`, the growth inhibition in experiment [1] is 67% (active); in experiment [4], 101% (active). The inhibition in experiment [2] is 14%; in experiment [3], -4%. For the same compound, the result in experiment [5], in experiment [6], in experiment [7] and in experiment [8] was inactive.

Regarding `Cc1cc(NN=Cc2ccccc2[N+](=O)[O-])c2cccc(C)c2n1`, the growth inhibition in experiment [1] was 100% (active); in experiment [4] it was 99% (active). Moreover, the inhibition is -6% in experiment [2] and 1% in experiment [3]. The result in experiment [5], in experiment [6], in experiment [7] and in experiment [8] was inactive.

Consider `Fc1ccc2nc(-c3ccc(-c4ccc(CN5CCN(CCN6CCOCC6)CC5)cc4)s3)[nH]c2c1`, for which the growth inhibition in experiment [1] was 98% (active); in experiment [4], 99% (active). The inhibition is 39% in experiment [2] and -3% in experiment [3]. Further, the result in experiment [5], in experiment [6], in experiment [7] and in experiment [8] was inactive.

On to `NC(=O)c1ccsc1NC(=O)CNC(c1ccccc1)c1ccc(Cl)cc1` (configuration not stated), for which the growth inhibition in experiment [1] is 89% (active); in experiment [4], 83% (active). Further, the inhibition in experiment [2] was 25%; in experiment [3], -3%. Moreover, the result in experiment [5], in experiment [6], in experiment [7] and in experiment [8] was inactive.

With `O=C(Nc1ccc(Cl)cc1)c1cccc(CN2CCCN(Cc3cccc(O)c3)CC2)c1`, the growth inhibition was 43% in experiment [1] and 98% (active) in experiment [4]. Besides, the inhibition in experiment [2] was 14%; in experiment [3], 3%. For the same compound, the result in experiment [5], in experiment [6], in experiment [7] and in experiment [8] was inactive.

Consider `CC(CN(C)C)C(=O)Nc1ccc(-c2ccc(-c3nc4ccccc4[nH]3)cc2)cc1` (configuration not stated), for which the growth inhibition in experiment [1] was 83% (active); in experiment [4], 99% (active). The inhibition in experiment [2] is 2%; in experiment [3] it was -3%. Besides, the outcome in experiment [5], in experiment [6], in experiment [7] and in experiment [8] was inactive.

Regarding `O=C(CCCCCNC(=O)c1ccc(O)c(-c2ccc(Cl)c(Cl)c2)c1)NCCc1ccc(Cl)c(Cl)c1`, the growth inhibition in experiment [1] was 20%; in experiment [4], 97% (active). Moreover, the inhibition in experiment [2] is 57% (active); in experiment [3], -6%. The outcome in experiment [5], in experiment [6], in experiment [7] and in experiment [8] was inactive.

In the case of `Cc1noc(C)c1-c1cccc(CNCc2ccc(-c3cccc(-c4nc5ccc(F)cc5[nH]4)c3)cc2)c1`, the growth inhibition in experiment [1] was 84% (active); in experiment [4], 102% (active). Also, the inhibition was 37% in experiment [2] and 4% in experiment [3]. Further, the result in experiment [5], in experiment [6], in experiment [7] and in experiment [8] was inactive.

Turning to `Cc1onc(-c2c(Cl)cccc2Cl)c1C(=O)NC1=NC(C)(C)ON1c1ccccc1`, the growth inhibition was 36% in experiment [1] and 97% (active) in experiment [4]. The results for the inhibition in experiment [2] and in experiment [3] were 6% and 1%, respectively. The outcome in experiment [5], in experiment [6], in experiment [7] and in experiment [8] was inactive.

With `CS(=O)(=O)CCNCc1nc(-c2ccc3c(Nc4ccc(F)c(O)c4)ccnc3c2)cs1`, the growth inhibition in experiment [1] was 84% (active); in experiment [4] it was 95% (active). Also, the figures for the inhibition in experiment [2] and in experiment [3] were -10% and 3%, respectively. Also, the result in experiment [5], in experiment [6], in experiment [7] and in experiment [8] was inactive.

In the case of `C(=Cc1ccccc1)C=NNc1ccnc2ccccc12`, the growth inhibition in experiment [1] and in experiment [4] was 100% (active) in each case. The inhibition was 24% in experiment [2] and 5% in experiment [3]. Besides, the outcome in experiment [5], in experiment [6], in experiment [7] and in experiment [8] was inactive.

On to `CCCCOc1cc(C)nc2ccc(NC(=O)COCC(=O)Nc3ccc4nc(C)cc(OCCCC)c4c3)cc12`, for which the growth inhibition was 28% in experiment [1] and 90% (active) in experiment [4]. The inhibition was -11% in experiment [2] and -3% in experiment [3]. Further, the result in experiment [5], in experiment [6], in experiment [7] and in experiment [8] was inactive.

In the case of `CCOC(=O)C(C)(C)Oc1ccc(CN(Cc2ccc(CC(C)C)cc2)C(=O)Nc2ccc(F)cc2F)c(OC)c1`, the figures for the growth inhibition in experiment [1] and in experiment [4] were 96% (active) and 97% (active), respectively. Moreover, the inhibition in experiment [2] is 5%; in experiment [3], -8%. Also, the result in experiment [5], in experiment [6], in experiment [7] and in experiment [8] was inactive.

For the compound `COc1cccc2cc(C(=O)N[C@@H](CC(C)C)C(=O)N[C@H](/C=N/NC(=O)OC(C)(C)C)CC(C)C)oc12`, the growth inhibition in experiment [1] is 57% (active); in experiment [4] it was 88% (active). Also, the inhibition in experiment [2] was 8%; in experiment [3], -2%. Moreover, the outcome in experiment [5], in experiment [6], in experiment [7] and in experiment [8] was inactive.

In the case of `CC(=O)N1N=C(c2[nH]c3ccc(Br)cc3c2C)OC1c1ccccc1` (configuration not stated), the growth inhibition in experiment [1] is 68% (active); in experiment [4] it was 86% (active). The inhibition in experiment [2] is 8%; in experiment [3], 0%. For the same compound, the outcome in experiment [5], in experiment [6], in experiment [7] and in experiment [8] was inactive.

The term inhibition denotes the relative decrease from the control value, in per cent.

Source of the values: PubChem BioAssay.
